The values below come from PubChem BioAssay (NCATS).

SMILES strings stand for the structures. Values without a mark were called inactive. Inconclusive results are not listed. Activity calls are given as the source filed them. Calls follow the shape of the dose curve; as a rule, active = well fitted curve in the direction sought with a large enough effect; inconclusive = small, poorly fitted or top-dose-only effect, or another doubt; inactive = no such curve, though single readings can be large; an effect the other way counts as inactive or inconclusive.

Assay [1] addresses Glutathione peroxidase 1 (Homo sapiens) (UniProt P07203). Nature of the assay: Primary qHTS Assay for Inhibitors of Recombinant Selenoprotein Glutathione Peroxidase 1 (GPX1) (AID 1845191). Also: nearly all actives have a fitted effect of over 65% in size. As to activity, negative = inhibition: % is scaled to controls: 0 for no effect and ±100 for the full control effect. Summed up:
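GPX1 10 nM, GR 100 nM, GSH 1 mM, NADPH 0.5 mM, CHP 0.5 mM (final). 30-min cpd preincubation, RT. Ex340/Em450 read t=0, t=15 min.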
In general terms: Quantitative high-throughput screening tests each substance at several concentrations.

The target in assay [2] is Phospholipid hydroperoxide glutathione peroxidase GPX4 (Homo sapiens) (UniProt P36969). Nature of the assay: Primary qHTS Assay for Inhibitors of Recombinant Selenoprotein Glutathione Peroxidase 4 (GPX4) (AID 1845192). Also: nearly all actives have a fitted effect of over 65% in size. As to activity change, negative = inhibition: series mostly up to about 50 µM; % is scaled to controls: 0 for no effect and ±100 for the full control effect. Summed up:
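qHTS, GR-coupled: GPX4 200 nM + cpd 30 min RT → GSH 1 mM, NADPH 0.5 mM, GR 100 nM → CHP 0.5 mM start; fluor 340/450 at t0 and t15 min; no-enzyme wells as control.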

The target in assay [3] is Luciferin 4-monooxygenase (Photinus pyralis) (UniProt P08659). Briefly: Primary firefly luciferase (FLuc) qHTS assay for identification of artifact compounds. (AID 1845220). Also: nearly all actives have a fitted effect of over 60% in size.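 As to activity change, negative = inhibition: series mostly up to about 54 µM; plate controls were DMSO vehicle for no effect and no enzyme for full effect.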 Summed up:
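In this counter-screen for luciferase artifacts, test compounds met substrate (10 uM each luciferin and ATP) before 10 nM enzyme started the reaction. Light output was measured 5 min later.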

Assay [4] is described as follows: Primary fluorescence-based thiol-reactive (MSTI) qHTS assay for identification of artifact compounds. (AID 1845221). Also: nearly all actives have a fitted effect of over 65% in size. Also: potency is read from the fitted curve at half-maximal effect.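 As to activity change, negative = thiol reactive: series mostly up to about 54 µM; thiol-reactive compounds lower the probe fluorescence signal.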 Summed up: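 MSTI probe at 4 uM final in 2% DMSO/PBS pH 7.4; compounds, 1 h at room temperature in dark. Fluorescence Ex/Em 525/598 nm, normalised to Acetyl-MSTI and MSTI, fitted to 4-parameter Hill.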
Assay [5] deals with Nanoluciferase (engineered Oplophorus gracilirostris luciferase). Briefly: Primary Nanoluciferase (NLuc) qHTS assay for identification of artifact compounds. (AID 1845222).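 Also: NLuc secreted into diluted conditioned medium of S16 cells; series mostly up to about 54 µM.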 The method, boiled down:
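Using secreted nanoluciferase in S16 culture medium (0.22 um filtered, 1:55 dilution), compounds were preincubated 15 min at RT. Signal was generated with Nano-Glo reagent (1:100) over 5 min.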

Sequence of Glutathione peroxidase 1 (Homo sapiens) (P07203 whole entry, looked up): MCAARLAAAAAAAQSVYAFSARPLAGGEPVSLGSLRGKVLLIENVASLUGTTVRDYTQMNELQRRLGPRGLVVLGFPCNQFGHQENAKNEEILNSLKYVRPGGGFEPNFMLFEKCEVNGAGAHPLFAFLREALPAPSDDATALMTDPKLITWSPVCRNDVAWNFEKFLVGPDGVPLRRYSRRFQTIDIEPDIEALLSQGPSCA
Sequence of Phospholipid hydroperoxide glutathione peroxidase GPX4 (Homo sapiens) (P36969 whole entry, looked up): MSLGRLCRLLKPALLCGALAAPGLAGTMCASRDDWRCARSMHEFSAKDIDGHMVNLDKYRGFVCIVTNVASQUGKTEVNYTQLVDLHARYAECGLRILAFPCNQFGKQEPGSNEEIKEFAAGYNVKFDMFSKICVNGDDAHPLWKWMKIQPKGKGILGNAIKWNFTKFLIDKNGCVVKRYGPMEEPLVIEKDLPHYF

For the compound `CC(C)S(=O)(=O)NC[C@H](C)c1ccc(-c2ccc(CCNS(C)(=O)=O)cc2)cc1`, the Potency result in assay [1], in assay [2], in assay [3], in assay [4] and in assay [5] was “inactive” each time.
On to `CCC(C)/C=C(C)/C=C/C1=CC2=CC(=O)C3(C)OC(C)(O)C(C(=O)OC)C3C2=CO1` (stereo not given), for which the Potency entry in assay [1], in assay [2], in assay [3], in assay [4] and in assay [5] was “inactive” each time.
Consider `C=C1C(=O)O[C@@H]2C[C@@]3(C)C[C@@H](O)C[C@H](C)C3=C[C@H]12`, for which the Potency result in assay [1], in assay [2], in assay [3], in assay [4] and in assay [5] was “inactive” each time.
`COc1cc(/C=C2\CC[C@H]3COC[C@@H](c4cc(F)c(F)c(F)c4)N3C2=O)ccc1-n1cnc(C)c1`: the Potency entry in assay [1], in assay [2], in assay [3], in assay [4] and in assay [5] was “inactive” each time.
Turning to `NCC(CNc1nc(Nc2cccc(NC(=O)N3CCCC3)c2)ncc1I)C(=O)c1cccs1` (stereo not given), the Potency result in assay [1], in assay [2], in assay [3], in assay [4] and in assay [5] was “inactive” in each case.
For `Cc1c(C2=CCN(C(=O)N(C)C(C)C)CC2)nnn1-c1cccnc1F`, the Potency result in assay [1], in assay [2], in assay [3], in assay [4] and in assay [5] was “inactive” in each case.
As to `Nc1ncnc2c1c(-c1ccc(Oc3ccccc3)cc1)nn2[C@@H]1CCCNC1`, the Potency entry in assay [1], in assay [2], in assay [3], in assay [4] and in assay [5] was “inactive” in each case.
Regarding `COc1cc(C[C@H]2C(=O)OC[C@@H]2Cc2ccc(OC)c(OC)c2)ccc1O`, the Potency result in assay [1], in assay [2], in assay [3], in assay [4] and in assay [5] was “inactive” in each case.
`C=C1CC(=O)C2OC2(C)CC2OC(=O)C(=C)C2C(O)C1OC(=O)/C(C)=C\C` (stereo not given): the Potency result in assay [1], in assay [2], in assay [3], in assay [4] and in assay [5] was “inactive” throughout.
Take `O=C(Nc1ccc(CN2CCOCC2)cc1)c1ccc(-c2cccc(Cl)c2)o1`: the Potency result in assay [1], in assay [2], in assay [3], in assay [4] and in assay [5] was “inactive” each time.
Turning to `CC(C)=CCCC1(C)/C=C/C(OC(=O)C=C(C)C)C(C)(O)/C=C/C(=O)/C(CO)=C\C1` (stereo not given), the Potency entry in assay [1], in assay [2], in assay [3], in assay [4] and in assay [5] was “inactive” each time.
Regarding `O=C(NCCCn1ccnc1)c1cc(-c2ccco2)on1`, the Potency entry in assay [1], in assay [2], in assay [3], in assay [4] and in assay [5] was “inactive” in each case.
In the case of `CC(=O)OC[C@]12[C@H](OC(C)=O)[C@H](OC(=O)c3ccccc3)[C@@H]3[C@@H](OC(C)=O)[C@]1(OC3(C)C)[C@H](C)C[C@H](OC(C)=O)[C@@H]2OC(=O)c1ccccc1`, the Potency entry in assay [1], in assay [2], in assay [3], in assay [4] and in assay [5] was “inactive” each time.
`C/C(=C/CO)CCC1C(C)CCC2C(C)(C)CCCC12C` (stereo not given): the Potency entry in assay [1], in assay [2], in assay [3], in assay [4] and in assay [5] was “inactive” each time.
For the compound `COc1ccc2nc(-c3cc(OC)c(OC)c(OC)c3)cc(C(=O)NCC(=O)Nc3ccc(C(C)=O)cc3)c2c1`, the Potency result in assay [1], in assay [2], in assay [3], in assay [4] and in assay [5] was “inactive” each time.
On to `O=C(NC1(c2ccccc2)CC1)c1c(CN2CCC(N3CCCCC3)CC2)c(-c2cccc(C(F)(F)F)c2)nc2cc(Br)ccc12`, for which the Potency result in assay [1], in assay [2], in assay [3], in assay [4] and in assay [5] was “inactive” in each case.
`COc1cc2c(cc1NS(=O)(=O)c1ccc(Br)cc1C)n(C)c(=O)n2C`: the Potency entry in assay [1], in assay [2], in assay [3], in assay [4] and in assay [5] was “inactive” each time.
As for `COc1cc(-n2cnc3cc(-c4ccc(Cl)cc4)sc3c2=O)ccc1OCCN1CCCC1`, the Potency result in assay [1], in assay [2], in assay [3], in assay [4] and in assay [5] was “inactive” throughout.
Take `COc1ccc(S(=O)(=O)Nc2cc(Cl)cc(Cl)c2OC)cc1N1CCNCC1`: the Potency entry in assay [1], in assay [2], in assay [3], in assay [4] and in assay [5] was “inactive” each time.
In the case of `O=C(Nc1cccnc1)c1cc(-c2ccnc(F)c2)ccc1OCc1ccccc1`, the Potency entry in assay [1], in assay [2], in assay [3], in assay [4] and in assay [5] was “inactive” in each case.
On to `CCOC(=O)CCNc1cc(N2CCc3ccccc3CC2)nc(-c2cccnc2)n1`, for which the Potency entry in assay [1], in assay [2], in assay [3], in assay [4] and in assay [5] was “inactive” throughout.
With `COc1ccccc1OCCN1CC(COc2cccc3[nH]c4ccccc4c23)OCC1=O` (stereo not given), the Potency entry in assay [1], in assay [2], in assay [3], in assay [4] and in assay [5] was “inactive” throughout.
Take `CCOC(=O)N1CCC(CN(Cc2ccc(Cl)cc2)Cc2ccc([N+](=O)[O-])s2)C1` (stereo not given): the Potency result in assay [1], in assay [2], in assay [3] and in assay [5] was “inactive” throughout. Further, the Potency in assay [4] was 13.4 µM (active).
On to `C[C@H]1CC[C@@]2(OC1)O[C@H]1CC3[C@@H]4CC[C@@H]5C[C@@H](O[C@@H]6O[C@H](CO)[C@@H](O[C@@H]7O[C@H](CO[C@@H]8OC[C@@H](O)[C@H](O)[C@H]8O)[C@@H](O[C@@H]8O[C@H](CO)[C@H](O)[C@H](O)[C@H]8O)[C@H](O)[C@H]7O)[C@H](O)[C@H]6O)CC[C@]5(C)C4CC[C@]3(C)[C@H]1[C@@H]2C` (stereo not given in full), for which the Potency entry in assay [1] and in assay [2] was “inactive” throughout. In assay [3], the activity change, negative = inhibition is 2.09% [at 11.6 µM]. Also, in assay [4], the activity change, negative = thiol reactive is 133% [at 11.5 µM]. The activity, negative = inhibition in assay [5] was 2.05% [at 11.6 µM].
In the case of `CCC(C)C(=O)OC1C(C)C2(O)C(C=C(CO)CC3(O)C(=O)C(C)=CC32)C2C(C)(C)C12OC(=O)C(C)C` (stereo not given), the Potency entry in assay [1], in assay [2], in assay [3], in assay [4] and in assay [5] was “inactive” in each case.
Turning to `Nc1nc(O)c(C2=C3C(=Nc4ccccc43)C(=O)NCC2)[nH]1`, the Potency result in assay [1], in assay [2], in assay [3], in assay [4] and in assay [5] was “inactive” in each case.
